Experimental data: publication PMC5540273 (PLoS ONE, 2017)

Key:
Settings in all cases: concentration: 1 μM,replicates: in singlicate; n = 1
MTOR = system: MTOR
MUSK = system: MUSK
MYLK2 = system: MYLK2
MYLK4 = system: MYLK4
MYLK = system: MYLK
MYO3A = system: MYO3A
MYO3B = system: MYO3B
NDR1 = system: T1, NDR1
T1 construct: gene STK38

NDR2 = system: NDR2
NEK10 = system: NEK10
NEK11 = system: NEK11
NEK1 = system: NEK1
NEK2 = system: NEK2
NEK3 = system: NEK3
NEK4 = system: NEK4
NEK5 = system: NEK5
NEK6 = system: NEK6
NEK7 = system: NEK7
NEK9 = system: NEK9
NIK = system: T2, NIK
T2 construct: gene MAP3K14
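Also: KINOMEscan kinase panel screen.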

Row | SMILES | %Inh (MTOR) | %Inh (MUSK) | %Inh (MYLK2) | %Inh (MYLK4) | %Inh (MYLK) | %Inh (MYO3A) | %Inh (MYO3B) | %Inh (NDR1) | %Inh (NDR2) | %Inh (NEK10) | %Inh (NEK11) | %Inh (NEK1) | %Inh (NEK2) | %Inh (NEK3) | %Inh (NEK4) | %Inh (NEK5) | %Inh (NEK6) | %Inh (NEK7) | %Inh (NEK9) | %Inh (NIK)
1 | CCN(CC)CCCCNc1ncc2cc(-c3c(Cl)cccc3Cl)c(NC(=O)NC(C)(C)C)nc2n1 | 39% | 10% | 12% | 43% | 4% | 4% | 23% | 11% | 0% | 29% | 0% | 43% | 11% | 29% | 0% | 0% | 38% | 0% | 0% | 0%
2 | Cc1ccc2c(-c3ccncc3)c(-c3ccc(F)cc3)nn2c1.Cl [GW461484] | 9% | 0% | 17% | 3% | 13% | 0% | 7% | 29% | 0% | 9% | 21% | 0% | 0% | 0% | 11% | 4% | 0% | 0% | 0% | 4%
3 | CCn1c(-c2nonc2N)nc2c(C#CC(C)(C)O)nc(OCCN)cc21.Cl.Cl [GSK902056] | 13% | 20% | 33% | 6% | 4% | 0% | 0% | 31% | 16% | 6% | 3% | 0% | 13% | 4% | 20% | 0% | 0% | 0% | 0% | 63%
4 | CN(C)CCOc1ccc(-c2cc(-c3c[nH]nc3-c3ccccn3)ccn2)cc1 [GW835314] | 0% | 9% | 0% | 0% | 15% | 0% | 30% | 14% | 0% | 0% | 25% | 0% | 3% | 33% | 0% | 0% | 10% | 8% | 11% | 44%
5 | CN(C)CC(O)COc1ccc(Nc2nccc(-c3cnn4nc(N5CCOCC5)ccc34)n2)cc1 (stereo not shown) [GW767488] | 6% | 0% | 38% | 46% | 48% | 33% | 0% | 49% | 0% | 80% | 47% | 44% | 14% | 96.1% | 37% | 0% | 64% | 86% | 55% | 0%
